# TRPML1 inh = qHTS for Inhibitors of the Human Mucolipin Transient Receptor Potential 1 (TRPML1); hit rate 0.02% among 390,000; TRPML1-inducible cells, Ca2+ dye fluorescence, FDSS; hits give low values; inhibition of EC80 agonist-evoked calcium signal; AID 624415, 2012; activity change, negative = inhibition, % (concentration not given with the values); Mucolipin-1 (Homo sapiens), Q9GZU1; in the data active = activity change below about -50%; inconclusive = between about -30% and that limit;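 note: stimulus is agonist 54-4 at its EC80 concentration; % is set by controls: 0 for no effect and ±100 for the full control effect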
#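 Calcium fluorescence in TRPML1-DL cells induced overnight with Tet: a 110 s read after compound pin addition, then a 110 s antagonist read after challenge with 54-4 at 4 uM final (EC80).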
# TRPML1 agonist = qHTS for Agonists of the Human Mucolipin Transient Receptor Potential 1 (TRPML1); activation, % (no concentration beside the values); TRPML1-expressing cells, Ca2+ dye fluorescence, FDSS; hit rate 0.12% among 410,000; in the data active = activation above about 50%; inconclusive = mostly about 30% to 49%; note: 0% is about no effect
#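 In this qHTS format, compounds were pin-transferred onto Ca8-dye-loaded TRPML1-DL cells induced with Tet overnight, and intracellular Ca2+ fluorescence was recorded kinetically for 110 s after a 10 s baseline. A subsequent 4uM final 54-4 (EC80) addition followed by a second 110 s read served as the antagonist phase.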
# D3 ag = qHTS of D3 Dopamine Receptor Agonist: qHTS | D(3) dopamine receptor (Homo sapiens), P35462 | D3R DiscoveRx beta-arrestin cells, luminescence, 90 min | max activation, % | hit rate 0.58% among 410,000 | AID 652048, 2013; in the data active = max activation above about 30%; note: 0% is about no effect
# Target sequence (P35462 whole entry, looked up): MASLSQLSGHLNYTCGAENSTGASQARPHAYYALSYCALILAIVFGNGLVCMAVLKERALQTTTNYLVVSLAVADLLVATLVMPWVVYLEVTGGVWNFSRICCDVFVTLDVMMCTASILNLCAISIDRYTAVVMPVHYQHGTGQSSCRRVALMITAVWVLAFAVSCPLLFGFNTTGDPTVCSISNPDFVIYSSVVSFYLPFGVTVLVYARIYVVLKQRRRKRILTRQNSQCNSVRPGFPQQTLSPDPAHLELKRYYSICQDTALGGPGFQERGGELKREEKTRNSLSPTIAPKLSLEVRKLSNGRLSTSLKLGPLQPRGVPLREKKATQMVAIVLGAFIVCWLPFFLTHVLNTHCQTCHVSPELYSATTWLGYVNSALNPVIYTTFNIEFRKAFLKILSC
#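 Cells at 1500/well, incubated overnight, then treated with pinned compounds (dopamine as control) for 90 min at 37 degrees C. DiscoveRx reagent added for 30 - 60 minutes at room temperature; luminescence read.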
# D3 antag = qHTS of D3 Dopamine Receptor Antagonist: qHTS; D(3) dopamine receptor (Homo sapiens), P35462; D3R cells, DiscoveRx beta-arrestin luminescence, antagonist mode; hits give low values; max response, negative = inhibition, %; hit rate 2.5% among 360,000; in the data active = max response below about -50%; inconclusive = no clear call, values can overlap the other calls; note: % is set by controls: 0 for no effect and ±100 for the full control effect
#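 Cells plated overnight at 1500 cells/well, then exposed to library compounds with dopamine controls for 90 minutes at 37 degrees C. DiscoveRx reagent added for 30–60 minutes at room temperature; luminescence read, quantitative HTS format.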
# The depositor's hits bear a star; ? = inconclusive; . = not tested or not shown; ! = not active in a repeat. Most compounds without a hit are left out; they make up all but 2.9% or so of the library.
SMILES,TRPML1 inh,TRPML1 agonist,D3 ag,D3 antag
COc1cc(CN(CC2CCCO2)C(=O)c2ccc(F)cc2)cc(OC)c1OC (configuration not stated),-0.2,-0.8,-0.4,.
CCN1CCc2c(sc(-n3cccc3)c2C(C)NC(=O)Nc2cc(Cl)c(OC)cc2OC)C1 (configuration not stated),-1.3,0.1,-20.7,.
COc1ccccc1NC(=O)CN1CCN(c2ccccc2OC)CC1,-5.8,2.2,0.3,8.9
O=C(Nc1cccc2cccnc12)OCc1ccccc1,0.9,3.2,.,.
Cc1cc(OCCOCCNC(C)C)cc(C)c1Cl,4.7,0.4,-12.3,-58.4*
Cc1cc2oc(=O)cc(CN3CCC(C)CC3)c2cc1C,.,.,-12.2,-71.5*
c1ccc(Cn2nnnc2C(c2cccs2)N2CCCCCC2)cc1 (configuration not stated),-12.7,7.3,-11.8,-20.4
CNC[C@@H](C)NC[C@@H](Cc1ccccc1)NCCc1ccccc1,17.6,-0.2,-3.3,-86.3*
CN1C/C(=C/c2cccnc2)C(=O)/C(=C/c2cccnc2)C1,4.1,0.1,-7.6,-55.3*
CC(C)Nc1nc(Cl)nc(N(C#N)CN2C(=O)c3ccccc3C2=O)n1,-2.1,-0.3,-3.3,?
CCOC(=O)C(=C1Nc2ccccc2N1)n1c(-c2cccnc2)nc2ccccc21,.,-0.3,-12.1,-64.8*
O=C(NCCNC1CCC(c2ccccc2)CC1)c1ccc(F)cc1 (configuration not stated),-2.7,-0.1,-35.1,-92.4*
CCn1c2c(c3cc(Br)ccc31)CCC/C2=N\O,4.6,0.0,36.3*,10.1
COc1ccc(NC(=O)CSc2nnc(Cc3cccs3)n2-c2ccc(C)cc2)cc1,12.0,1.8,80.8*,53.8
COc1ccc(NC(=O)c2noc3c2CCCC3)cc1Cl,15.8,0.0,-9.7,.
CCSc1ncc(Cl)c(C(=O)Nc2nc3ccc(S(C)(=O)=O)cc3s2)n1,2.5,1.8,1.3,.
Cc1cccc(N(CC(=O)N2CCCCCC2)S(C)(=O)=O)c1C,-0.7,-0.2,5.4,5.1
COc1cccc(-c2cc3onc(-c4ccccc4)c3c(=O)n2C)c1,12.8,-0.7,5.9,27.3
CCOC(=O)c1ccc2c(c1)N(Cc1cccc(C(F)(F)F)c1)C(=O)c1ccccc1S2(=O)=O,9.5,2.2,8.2,.
Cc1cccc(N2CCN(C(=O)C3CCN(c4ncnc5c4nc4n5CCCCC4)CC3)CC2)c1C,32.0,1.2,9.6,29.4
CCOC(=O)C1=C(CN2CCN(c3ccccc3F)CC2)NC(=O)NC1c1ccc(OC)cc1 (configuration not stated),6.0,0.4,-9.7,.
CC1CC(C)(C)N(C(=O)CN2C(=O)c3ccccc3C2=O)c2ccccc21 (configuration not stated),-14.9,94.0*,2.1,10.3
CC(C)CN1CCC(=O)N([C@H](COc2ccccc2)c2ccccc2)CC1,-9.4,-0.8,-60.2,-69.9*
COc1ccc(OCCSc2nc(C)nc3ccccc23)cc1,65.2,4.3,55.4*,63.3
CCOC(=O)CCc1c(C(=O)OCC)[nH]c(CC)c1C(=O)OCc1ccccc1,11.9,0.7,31.4*,26.7
COc1ccc(C2CC(c3ccc(Cl)cc3)Nc3nc(NC(=O)c4ccco4)nn32)cc1 (configuration not stated),-0.4,0.2,2.1,-6.6
COCCCNCCOc1ccc(C)cc1[N+](=O)[O-],-7.4,-0.5,-18.3,-84.0*
COc1ccc(CCN(C(=O)c2snc(C(N)=O)c2N)C(C(=O)NCC2CCCO2)c2ccc(F)cc2)cc1OC (configuration not stated),-4.5,-1.4,35.6*,10.1
CN(C)CCOC(=O)COc1ccc(Cl)cc1,-27.4,-0.1,45.0*!,-9.0
COc1cc(NC(=O)COCc2cc(-c3ccc(F)cc3)on2)cc(OC)c1OC,4.3,1.7,5.8,.

# Screening data as filed in PubChem.
